Measured values from PubChem BioAssay AID430 (Sanford-Burnham Center for Chemical Genomics, 2006).
Screen size: about 63,000 compounds; about 1,100 (1.7%) were called active. Many of the other results were omitted from the sample, so actives are more common in it than they were. Results with a measured potency or affinity are listed apart. Values without a mark were called inactive. No stated cut-off is given here; in the data, active means cytotoxicity above about 50%; inactive means the rest.

Assay: cytotoxicity in HPDE-C7 cells, cell-based, fluorescence, HTS (AID 430);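 further: cells exposed to compound for 48 hours before viability readout; 0% = vehicle and 100% = reference cytotoxic drug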
Conditions: HPDE-C7 pancreatic duct cells viability, at 10 µM, hits give high values

Q: Which cytotoxicity does the source give for `O=C(CSc1nnc(-c2ccc(Cl)cc2)n1Cc1ccco1)c1cccs1` here?
A: -6.2%

Q: With `CCCCCCc1cc2cc(C(=O)NC)c(=N)oc2cc1O` as the molecule, how does the cytotoxicity read?
A: 19.4%

Q: With `CC(NC(=O)NCCCn1ccnc1)(C(F)(F)F)C(F)(F)F` as the molecule, how does the cytotoxicity read?
A: 9.8%

Q: Which cytotoxicity does the source give for `O=C(CSc1nnc(-c2ccc(O)cc2)n1Cc1ccco1)c1cccs1` here?
A: -1.1%

Q: Which cytotoxicity does the source give for `COc1cccc(CNC(=O)c2nnn(CC(=O)Nc3ccc(C)c(C)c3)c2N)c1` here?
A: 0.7%

Q: Which cytotoxicity does the source give for `COc1ccc(C(=O)OCCN2C(=O)c3ccccc3C2=O)cc1` here?
A: -2.8%

Q: With `c1ccc(CSc2nnc(-c3c[nH]c4ccccc34)o2)cc1` as the molecule, how does the cytotoxicity read?
A: -3.6%

Q: With `O=C(NC1CCS(=O)(=O)C1)c1cn(-c2ccccc2)nc1-c1ccccc1` (stereo not given) as the molecule, how does the cytotoxicity read?
A: 59.8% (active)

Q: With `O=C1NCCCC2c3c(cc(Br)c(O)c3Br)OC12N1CCOCC1` (stereo not given) as the molecule, how does the cytotoxicity read?
A: -5.7%

Q: For `Cc1ccc(C2C3CN(C(C)C)CC=C3C(C#N)=C(N)C2(C#N)C#N)cc1` (stereo not given), which cytotoxicity is on record?
A: -0.7%

Q: Which cytotoxicity does the source give for `COC(=O)c1c(F)c(F)c(NCCO)c(F)c1F` here?
A: -3.7%

Q: For `COc1ccc(NC(=O)C2CC(=O)NC(Nc3cccc(C)c3)=N2)cc1` (stereo not given), which cytotoxicity is on record?
A: 5.9%

Q: With `Cn1c(NCCO)nc2c(c1=O)C1(CCCCC1)Cc1ccccc1-2` as the molecule, how does the cytotoxicity read?
A: 8.3%

Q: For `N#Cc1c(-c2cccs2)cc(-c2ccccn2)nc1N`, which cytotoxicity is on record?
A: 42.3%

Q: Which cytotoxicity does the source give for `COC(=O)Cn1c2ccc(F)cc2c2nc(C)sc21` here?
A: -12.3%

Q: Which cytotoxicity does the source give for `COc1ccc(C(=O)CSc2nnc(-c3cc4ccccc4cc3O)n2Cc2ccco2)cc1` here?
A: 55.6% (active)

Q: Which cytotoxicity does the source give for `Cc1cccc(C)c1NC1=NC(C)(C)N=C(N)N1` here?
A: 10.8%

Q: Which cytotoxicity does the source give for `N#CCSc1nnc(COc2cccc3ccccc23)n1-c1ccccc1` here?
A: 37.6%

Q: With `COc1ccc(OCC(=O)Nc2ccc3c(c2)nc(CCN2CCOCC2)n3C)cc1` as the molecule, how does the cytotoxicity read?
A: 10.7%

Q: For `COc1ccc(-c2cc(C(F)(F)F)n3ncc(C(=O)O)c3n2)cc1OC`, which cytotoxicity is on record?
A: 2%

Q: For `c1ccc(N2CCOCC2)c(Nc2nc3ccccc3n3cnnc23)c1`, which cytotoxicity is on record?
A: -9.9%

Q: For `CCOc1ccc(-c2nnc3n2N=C(c2ccc(OC)cc2)CS3)cc1`, which cytotoxicity is on record?
A: 0.1%

Q: For `COc1ccc(C(=O)Oc2ccc(C(C)=O)cc2)c(OC)c1`, which cytotoxicity is on record?
A: 13.4%

Q: For `CCCOC(=O)Nc1nc2ccccc2o1`, which cytotoxicity is on record?
A: -8.2%

Q: With `CC(C)c1ccc(O)c(N)c1` as the molecule, how does the cytotoxicity read?
A: 6.8%
